# Screens from PubChem BioAssay.
# The sample as a whole holds a higher share of hits than the screen did.
# AmpC inh no detg: AmpC beta-lactamase inhibition without detergent. P00811. actives 0.52% (n = 330,000). Potency, µM (doses to about 57.1 µM), for inactives: at the highest dose activity change, negative = inhibition, actives largely listed as inhibitors. AmpC nitrocefin hydrolysis, absorbance 480 nm, 0.0001% Triton;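 also: potency is read from the fitted curve at half-maximal effect; plate controls were no compound for no effect and no enzyme for full effect; nearly all actives have a fitted effect of over 20% in size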
# Target sequence (P00811 whole entry, looked up): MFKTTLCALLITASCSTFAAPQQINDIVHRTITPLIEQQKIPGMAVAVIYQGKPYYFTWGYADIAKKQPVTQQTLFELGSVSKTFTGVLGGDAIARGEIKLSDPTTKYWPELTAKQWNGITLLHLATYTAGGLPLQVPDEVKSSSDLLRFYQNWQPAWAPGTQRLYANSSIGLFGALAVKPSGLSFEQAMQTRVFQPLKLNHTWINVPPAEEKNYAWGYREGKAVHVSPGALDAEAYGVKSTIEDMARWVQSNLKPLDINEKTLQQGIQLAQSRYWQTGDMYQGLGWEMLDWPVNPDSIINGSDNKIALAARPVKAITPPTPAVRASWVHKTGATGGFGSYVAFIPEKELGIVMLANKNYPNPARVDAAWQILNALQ
#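 AmpC (5.3 nM in the dispensed reagent) in 20 mM phosphate pH 7.0 with 0.01% (detergent screen) or 0.0001% Triton X-100 was preincubated with compounds for 15 min at room temperature. Nitrocefin was then added from an 800 uM solution, and hydrolysis was followed at 480 nm.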
# CHX counter: affects cycloheximide protein synthesis inhibition readout, counter-screen; cell reporter, cycloheximide protein synthesis inhibition counterscreen; max response, %; actives 12% (n = 300,000); in the data active = max response mostly above about 13%, no sharp cut-off; inactive = mostly below about 14%; also: read at 38.3 µM for the half of the compounds with a filed dose; 0% is about no effect
# NS1 inh: inhibitors of influenza NS1 protein function; Potency, µM (doses to about 46.1 µM), without a hit: at the highest dose activity, positive = more growth; actives 0.4% (n = 270,000); AID 2326; calls by dose curve; also: potency is read from the fitted curve at half-maximal effect; actives are rising curves; nearly all actives have a fitted effect of over 50% in size
#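 Compounds were scored for reversing the slow growth caused by influenza A NS1 in S. cerevisiae, measured by optical density at 600 nm. Assay medium contained 2% galactose at pH 6.0; NS1-free yeast of the same strain were the positive control.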
# AmpC inh detg: AmpC beta-lactamase inhibition with detergent present; P00811; AmpC hydrolysis of nitrocefin, absorbance 480 nm, 0.01% Triton; Potency, µM (series often up to 114 µM), without a hit: top-dose activity change, negative = inhibition, hits mostly inhibitors; actives 0.041% (n = 370,000); AID 485294;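 also: potency is read from the fitted curve at half-maximal effect; 0% = no-compound wells and -100% = no-enzyme wells; nearly all actives have a fitted effect of over 25% in size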
#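 AmpC (5.3 nM in the dispensed reagent) in 20 mM phosphate pH 7.0 with 0.01% (detergent screen) or 0.0001% Triton X-100 was preincubated with compounds for 15 min at room temperature. Nitrocefin was then added from an 800 uM solution, and hydrolysis was followed at 480 nm.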
# Shiga toxin inh: Shiga toxin inhibition. Vero cells, Shiga toxin protein synthesis inhibition reporter. inhibition, % at 38.7 µM. actives 9.2% (n = 290,000); in the data active = inhibition mostly above about 28%, no sharp cut-off; inactive = mostly below about 43%; also: 0% is about no effect
# * marks the source's active call; other numbers are inactive results; ? = inconclusive; . = no result shown. Unless noted, calls follow the shape of the dose curve; as a rule, active = well fitted curve in the direction sought with a large enough effect; inconclusive = small, poorly fitted or top-dose-only effect, or another doubt; inactive = no such curve, though single readings can be large; an effect the other way counts as inactive or inconclusive.
SMILES,AmpC inh no detg,CHX counter,NS1 inh,AmpC inh detg,Shiga toxin inh
O=S(=O)(c1ccc(Cl)cc1)c1nc(-c2cccs2)oc1SCc1ccc(F)cc1,.,.,.,8%,.
CN(C)S(=O)(=O)c1cccc(NC(=S)NC23CC4CC(CC(C4)C2)C3)c1,-17%,-2,4%,6%,-8
CCOC(=O)CC(NC(=O)CCc1c(C)nc2cc(-c3ccccc3)nn2c1C)c1ccc(C)cc1 (stereo unspecified),.,.,.,22%,.
Cc1nc(-c2cc(-c3ccc(Cl)cc3)no2)cs1,-8%,52*,0%,2%,83*
CCn1cc(CN2CCC(n3nccc3NC(=O)CCOc3ccccc3)CC2)c(C)n1,-1%,1,10%,3%,-3
COc1cccc(/C=C/C(=O)Nc2ccc(N3CCOCC3)cc2)c1OC,-16%,18*,-8%,7%,51
O=C(c1ccc(C#Cc2ccccc2)o1)N1CCN(c2ccccn2)CC1,20%,-4,-96%,-18%,2
O=C(CSc1nc(=O)n(Cc2ccco2)c2c1CCC2)Nc1cccc(F)c1,.,.,.,1%,.
C/C(=N\NC(=O)c1cccc2ccccc12)c1cccs1,-21%,29*,-2%,1%,70*
Cn1c(SCC(=O)Nc2ncc(C(F)(F)F)cc2Cl)nnc1-c1ccc(Cl)cc1,8%,-5,18%,-10%,-2
CC(=O)NC(CSC(CC(=O)c1ccco1)c1ccc(C)cc1)C(=O)O (stereo unspecified),-25%,57*,.,-11%,105*
Cc1ccn2cc(-c3cccc(S(=O)(=O)N4CCCC4)c3)nc2c1,-11%,19*,-3%,-6%,98
CCCOc1ccc(/C=C/C(=O)N2CCOCC2)cc1,4%,56*,-1%,5%,61*
c1ccc(-c2cnc(SCCN3CCOCC3)n2CC2CCCO2)cc1 (stereo unspecified),-5%,-2,8%,?,-4
COc1ccc(NC(=O)CN(C)CC(=O)N(C)C2(C#N)CCC(C)CC2)cc1 (stereo unspecified),28%,.,.,1%,.
O=C(N/N=C/c1ccc(OCC(=O)N2CCCC2)cc1)C(=O)NC1CC1,-5%,-2,6%,-6%,-5
c1ccc(-c2cnn3c(-c4ccccc4)c(-c4ccccc4)nc3n2)cc1,-17%,5,16%,?,-11
CCN(CC)c1ccc(/C=N\NC(=O)c2cccc3cc[nH]c23)cc1,-48%,32*,-10%,0%,43*
CCCCCn1c(=O)c(C(=O)Nc2ccccc2C)c(O)c2ccccc21,-21%,34*,-8%,-5%,.
Cc1ccc(OCC(=O)N2CCCCCC2)c(C)c1,-2%,10*,5%,?,37
COc1cccc(C(=O)Nc2ccc(NC(=O)C3CC3)cn2)c1,-16%,29*,-10%,3%,70*
Cc1nonc1C(=O)N/N=C/c1cc2c(cc1Br)OCO2,-30%,28*,1%,3%,46
O=C(NC(=S)NCCc1ccccn1)c1ccco1,-25%,23*,-5%,-9%,26
CC(CC(=O)Nc1ccccc1C(F)(F)F)c1ccccc1 (stereo unspecified),-32%,0,-1%,-2%,15
CCOC(=O)Cn1c(=O)oc2cc(S(=O)(=O)NCCc3ccc(C)cc3)ccc21,10µM*,-2,-10%,?,-3
SMILES,AmpC inh no detg,CHX counter,NS1 inh,AmpC inh detg,Shiga toxin inh
Cc1nc2ccc(NC(=O)c3ccc(Cl)c([N+](=O)[O-])c3)cc2s1,-18%,1,-2%,-3%,20
CC(C)CCn1c(O)c(N=NC(=O)c2ccco2)c2ccccc21,25%,22,-6%,-2%,24*
CN(C)c1ccc(NS(=O)(=O)c2cc(Cl)ccc2Cl)cc1,-36%,21*,10%,-2%,33
CC(=O)CCc1c(C)c2cc(C)ccc2[nH]c1=O,-6%,33*,-3%,?,48
CCC(=O)N(CCC1(c2ccccc2OC)CCOC(C(C)C)C1)Cc1ccco1 (stereo unspecified),116%,26*,-2%,9%,30
CCn1nnc(NC(=O)COc2ccc([N+](=O)[O-])cc2)n1,-21%,19*,-3%,2%,23
O=C1OC(c2ccc(F)cc2)=C/C1=C\c1ccc(O)cc1,-37%,14*,7%,0%,40
O=C(Nc1ccccc1Cl)OCc1cncs1,-17%,17*,-4%,2%,22
O=[N+]([O-])c1cccc(N/N=C/c2cc([N+](=O)[O-])ccc2O)c1,-56%,28*,.,-1%,49*
CCOc1ccccc1NC(=O)C1CC(=O)n2ncnc2N1 (stereo unspecified),-8%,-4,-5%,?,-6
CCC1=C([N+](=O)[O-])C(c2ccc3c(c2)OCO3)NC(=O)N1 (stereo unspecified),-13%,-3,14%,-12%,.
COc1ccc(Oc2c(Cl)cnn(-c3ccc(C)cc3)c2=O)cc1,-18%,14*,-8%,5%,2
O=S(=O)(c1ccccc1)c1nc(-c2ccccc2)oc1N1CCCCC1,-21%,24*,11%,4%,77*
CN(C)CCCNc1nc(-c2ccc(Cl)cc2)nc2ccccc12,12%,1,29%,-10%,-2
CN1CCN(c2ccc(CNC(=O)c3ccco3)cc2)CC1,-23%,14,-1%,-6%,8
Cc1ccc(NC(=O)CC(O)(C(F)(F)F)C(F)(F)F)c(Br)c1,-23%,8,-30%,-10%,16
CC(C)(C)CC(=O)Nc1nnc(C(F)(F)F)s1,-11%,-4,-5%,1%,18
Clc1ccc2nc(CSc3nnc4ccccn34)cn2c1,-7%,38*,-6%,1%,92*
CN(Cc1ccccc1)C(=O)CC(=O)N(C)Cc1ccccc1,1%,27*,5%,-1%,52*
Cc1csc(=O)n1CCC(=O)NCc1ccc(F)cc1,-18%,.,.,.,.
COc1ccc(N/N=C(C)/C(=N/O)C(=O)Nc2ccccc2)cc1,-45%,29*,.,3%,74*
COc1ccc(-n2nc(C(=O)Nc3ccc(C)cn3)c3c4ccccc4n(C)c3c2=O)cc1Cl,.,.,.,-2%,.
O=C(CN(c1ccccc1F)S(=O)(=O)c1ccccc1)Nc1ccc2c(c1)OCCO2,-35%,48*,17%,3%,120*
CCOc1cccc2cc(-c3nc4sc5c(c4c(=O)[nH]3)CCC(C(C)(C)C)C5)c(=O)oc12 (stereo unspecified),.,.,.,19%,.
O=C(CSc1nc2cc(Cl)ccc2o1)Nc1ccc(N2CCOCC2)cc1,10%,31*,7%,4%,72*
SMILES,AmpC inh no detg,CHX counter,NS1 inh,AmpC inh detg,Shiga toxin inh
CCOC(=O)c1c(C)[nH]c(C(=O)COC(=O)CCSc2ccccc2)c1C,-32%,46*,-8%,-5%,60*
Cc1ccc2cccc(OCCCOc3ccccc3F)c2n1,82%,25*,-43%,-12%,.
CC(C)(C)c1ccc(C(=O)NC2CCN(Cc3ccccc3)CC2)cc1,26%,-4,-3%,1%,-8
Cc1cccc(-c2cc3c(N=O)c4ccccc4c-3n[nH]2)c1,-5%,46*,.,-12%,104*
O=C(NCc1ccc(Cl)cc1)C1CCN(c2nn3cc(-c4ccc(F)cc4)nc3s2)CC1,.,.,.,-4%,.
O=[N+]([O-])c1ccc(Nc2ccccc2)cc1,-31%,16*,-29%,-8%,26
